According to PubChem BioAssay (EPA / NIEHS):
Inconclusive results are not listed. Active and inactive are the calls of the source. How the source made its calls, unless noted: active means hit-call score of the fitted dose curve at least 0.9, where 1 is the maximum; inactive means score below 0.9.

What was measured:
[1] = CCTE_Shafer_MEA_dev_correlation_coefficient_mean: CCTE's Neural Network Formation Assay for Mean Correlation Coefficient, Shafer Lab (AID 2284093);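 further: well mean pairwise spike train correlation integrated as AUC over recording days 5 to 12; potency fitted for loss of correlation relative to DMSO vehicle wells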
Outline: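 Spontaneous activity recorded on days 5, 7, 9 and 12 post-plating; pairwise spike correlations are averaged across active electrodes and collapsed to an area-under-curve. Rat cortical cultures are dosed from plating through 12 days, with compound renewed at media changes.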

[2] = UKN4_HCS_LUHMES_neurite_outgrowth: University of Konstanz (UKN) Leist Lab Neurite Outgrowth Assay in human LUHMES cells (UKN4) (AID 2284206); conditions: actives raise or lower the signal
Outline: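 Neurite area in dopaminergic-model LUHMES neurons is measured by high-content imaging of calcein-AM after 24 h treatment starting shortly after day-2 replating; Hoechst staining tracks viability.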

[3] = IUF_NPC1b_proliferation_BrdU_72hr: Leibniz Research Institute for Environmental Medicine (IUF) 72-hour Neural Progenitor Cell Bromodeoxyuridine (BrdU) Proliferation Assay (NPC1b) (AID 2284207)
Outline: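 Neural progenitor spheres of human fetal origin are treated for three days; BrdU added for the last 16 h is quantified by luminescence ELISA, with DMSO as baseline and EGF/FGF omission as positive control.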

[4] = IUF_NPC1a_proliferation_area_72hr: Leibniz Research Institute for Environmental Medicine (IUF) 72-hour Neural Progenitor Cell Proliferation Area Assay (NPC1a) (AID 2284208)
Outline: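 Proliferation is scored as sphere area gain in primary human fetal neural progenitors treated for 72 h in EGF/FGF-containing medium. Viability, LDH and BrdU readouts come from the same wells.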

[5] = IUF_NPC1_viability_72hr: Viability Assessment at 72 hours in the Leibniz Research Institute for Environmental Medicine (IUF) Neural Progenitor Cell Proliferation Assay (NPC1) (AID 2284209)
Outline: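 Three-day continuous exposure of human neural progenitor spheres under EGF/FGF-driven proliferation; cell viability scored by alamar blue signal versus DMSO.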

[6] = CCTE_Mundy_HCI_Cortical_Synap_Neur_Matur_NeuriteSpotCountPerNeuriteLength: CCTE's Synaptogenesis and Neurite Maturation Assay in rat cortical cells for Neurite Spot Count per Neurite Length, Mundy Lab (AID 2284210)
Outline: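 Neurite-associated synapse density (synaptophysin puncta per unit neurite length) is measured by fluorescence high-content imaging in rat cortical cultures treated from DIV 7 and fixed at DIV 12, with DMSO as negative control.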

[7] = CCTE_Mundy_HCI_Cortical_Synap_Neur_Matur_BPCount: CCTE's Synaptogenesis and Neurite Maturation Assay in rat cortical cells for Branch Point Count, Mundy Lab (AID 2284211)
Outline: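 In this multiplexed morphology assay, cortical cells from rat receive chemicals at DIV 7 and are fixed at DIV 12, then immunostained and imaged; branch points are counted, with DMSO as baseline.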

[8] = CCTE_Mundy_HCI_Cortical_NOG_NeuriteCount: CCTE's Neurite Outgrowth Assay in rat cortical cells for Neurite Count, Mundy Lab (AID 2284212);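 further: cells fixed about two days after chemical exposure began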
Outline: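 Rat cortical primary cells; compound added 2 h post-plating, 1/10 dilution of working solution. Anti-betaIII-tubulin/AF488 ICC; ArrayScan neurite count vs DMSO.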

[9] = CCTE_Mundy_HCI_Cortical_Synap_Neur_Matur_NeuriteLength: CCTE's Synaptogenesis and Neurite Maturation Assay in rat cortical cells for Neurite Length, Mundy Lab (AID 2284214)
Outline: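 DMSO-normalised neurite length, from high-content imaging of anti-MAP2-stained rat cortical cells fixed at DIV 12. Glia were suppressed with AraC (DIV 5) before chemical exposure from DIV 7.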

[10] = CCTE_Mundy_HCI_Cortical_Synap_Neur_Matur_NeuriteSpotCountPerNeuron: CCTE's Synaptogenesis and Neurite Maturation Assay in rat cortical cells for Neurite Spot Count per Neuron Count, Mundy Lab (AID 2284215)
Outline: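 Synapse density is scored as synaptophysin spots along neurites per neuron in fixed rat cortical neurons, measured at DIV 12 after chemical dosing at DIV 7. DMSO is the negative control and activity baseline.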

[11] = CCTE_Mundy_HCI_Cortical_Synap_Neur_Matur_SynapseCount: CCTE's Synaptogenesis and Neurite Maturation Assay in rat cortical cells for Synapse Count, Mundy Lab (AID 2284218)
Outline: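 Endpoint: synapses/neuron by HCI (synaptophysin puncta on MAP2-labelled neurites, Hoechst nuclei). Rat primary cortical cells, AraC DIV 5, dosed DIV 7, fixed DIV 12; DMSO negative control.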

[12] = CCTE_Mundy_HCI_Cortical_Synap_Neur_Matur_NeuriteCount: CCTE's Synaptogenesis and Neurite Maturation Assay in rat cortical cells for Neurite Count, Mundy Lab (AID 2284222);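 further: exposure from day 7 to day 12 in vitro with readout at day 12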
Outline: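 Rat primary cortical cells; AraC added at DIV 5, chemicals dosed with media change at DIV 7 through DIV 12. MAP2/synaptophysin/Hoechst immunostaining, high-content imaging of neurite number; fitted relative to DMSO.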

[13] = CCTE_Mundy_HCI_Cortical_Synap_Neur_Matur_CellBodySpotCount: CCTE's Synaptogenesis and Neurite Maturation Assay in rat cortical cells for Cell Body Spot Count, Mundy Lab (AID 2284223)
Outline: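 Synapse number at neuronal cell bodies was quantified as synaptophysin puncta per neuron in rat cortical cultures exposed from DIV 7 to DIV 12. Values were normalised to DMSO.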

[14] = CCTE_Mundy_HCI_hNP1_Pro_ResponderAvgInten: CCTE's Proliferation Assay in human neuroprogenitor cells, Mundy Lab (AID 2284224; active means hit-call score of the fitted dose curve at least 0.9, where 1 is the maximum;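 further: human neural progenitor cells hNP1 derived from WA09 embryonic stem cells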)
Outline: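 Human neuroprogenitors (hNP1, WA09 lineage) receive test chemical after 40 to 44 hours of attachment. A four-hour BrdU pulse begins twenty hours later, followed by fixation and high content imaging; signal is referenced to DMSO controls.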

[15] = UKN4_HCS_LUHMES_cell_viability: Viability Assessment in the University of Konstanz (UKN) Leist Lab Neurite Outgrowth Assay in human LUHMES cells (UKN4) (AID 2284232)
Outline: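 Measured in replated, 2-day-differentiated LUHMES cells treated 24 h; stained 30 min with H-33342 and calcein-AM before high-content imaging.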

[16] = CCTE_Mundy_HCI_Cortical_NOG_NeuronCount: CCTE's Neurite Outgrowth Assay in rat cortical cells for Neuron Count, Mundy Lab (AID 2284236; active means hit-call score of the fitted dose curve at least 0.9, where 1 is the maximum;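 further: neurons counted by imaging betaIII-tubulin and Hoechst stained cortical cells; cells exposed to compound for about 48 hours before fixation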)
Outline: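 Read-out: neuron number by high-content imaging of betaIII-tubulin (Alexa Fluor-488) and Hoechst-labelled rat primary cortical cells.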

[17] = CCTE_Mundy_HCI_Cortical_NOG_BPCount: CCTE's Neurite Outgrowth Assay in rat cortical cells for Branch Point Count, Mundy Lab (AID 2284237);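 further: branch points counted about two days after chemical exposure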
Outline: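 Measured 50.33 h after dosing, this morphology endpoint uses rat primary cortical cultures labelled for betaIII-tubulin. Branch points are quantified by high-content imaging, with DMSO as negative control and baseline.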

[18] = CCTE_Mundy_HCI_hNP1_Casp3_7: CCTE's Caspase-Glo 3/7 Assay in human neuroprogenitor cells for Apoptosis, Mundy Lab (AID 2284240)
Outline: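 Neuroepithelial-lineage stem cells from WA09 embryonic cells were treated with chemicals after 40–44 h of culture. Twenty-four hours later, caspase-3/7 activation was detected luminescently after a 30 min room-temperature reagent step, with DMSO as baseline.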

[19] = CCTE_Mundy_HCI_hNP1_CellTiter: CCTE's Cell Titer-Glo 2 Assay in human neuroprogenitor cells for Viability, Mundy Lab (AID 2284241; active means hit-call score of the fitted dose curve at least 0.9, where 1 is the maximum)
Outline: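 Measures ATP content in human neural progenitors derived from WA09 embryonic cells. Read-out at 26.5 hours after dosing, with DMSO serving as the negative control and baseline.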

[20] = IUF_NPC2c_oligodendrocyte_migration_120hr: Leibniz Research Institute for Environmental Medicine (IUF) 120-hour Neural Progenitor Cell Migration Assay for Oligodendrocyte Migration (NPC2c) (AID 2284297);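 further: O4-positive oligodendrocyte migration distance divided by radial glia migration distance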
Outline: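 Primary hNPC spheres migrating on extracellular matrix, exposed five days to a 7-point dilution series with solvent control. Oligodendrocyte migration was scored by high-content imaging of O4 immunostaining and expressed relative to radial glia distance.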

[21] = IUF_NPC2a_radial_glia_migration_120hr: Leibniz Research Institute for Environmental Medicine (IUF) 120-hour Neural Progenitor Cell Migration Assay for Radial Glia Migration (NPC2a) (AID 2284298)
Outline: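 In this multiplexed test, fetal hNPC spheres migrate radially on poly-D-lysine/laminin in N2 medium (37C, 5% CO2, pH 7.2-7.6) under continuous compound exposure over five days. Migration is scored at 120 h from automated Hoechst nuclear imaging.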

[22] = IUF_NPC2a_radial_glia_migration_72hr: Leibniz Research Institute for Environmental Medicine (IUF) 72-hour Neural Progenitor Cell Migration Assay for Radial Glia Migration (NPC2a) (AID 2284299)
Outline: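 Spheres of human primary neural progenitors migrate on poly-D-lysine/laminin under compound exposure at 37C, 5% CO2. The 72 h radial glia migration distance comes from brightfield images, measured manually.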

[23] = IUF_NPC2b_neuronal_migration_120hr: Leibniz Research Institute for Environmental Medicine (IUF) 120-hour Neural Progenitor Cell Migration Assay for Neuron Migration (NPC2b) (AID 2284300)
Outline: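 Neurons identified by TUBB3 immunostaining and Hoechst nuclei; migration distance measured automatically on fixed wells at 120 h, normalized to glia migration. Exposure spanned five days of differentiation in N2 medium, seven test concentrations.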

[24] = IUF_NPC3_neuronal_differentiation_120hr: Leibniz Research Institute for Environmental Medicine (IUF) 120-hour Neuronal Differentiation Assay (NPC3) (AID 2284301)
Outline: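 Neuronal differentiation of primary human neural progenitors measured by high-content imaging: percent TUBB3+ of Hoechst+ nuclei within migrated area at 120 h, seven-point serial dilution plus solvent control, gain or loss relative to DMSO.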

[25] = IUF_NPC4_neurite_length_120hr: Leibniz Research Institute for Environmental Medicine (IUF) 120-hour Neuronal Morphology Assay for Neurite Length (NPC4) (AID 2284302)
Outline: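 Neurons from differentiating human fetal neural progenitor spheres are scored for average neurite length after five days of compound exposure. Fitting uses DMSO as negative control.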

[26] = IUF_NPC5_oligodendrocyte_differentiation_120hr: Leibniz Research Institute for Environmental Medicine (IUF) 120-hour Oligodendrocyte Differentiation Assay (NPC5) (AID 2284304; active means hit-call score of the fitted dose curve at least 0.9, where 1 is the maximum;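 further: primary human fetal neural progenitor spheres plated to migrate and differentiate; share of O4-positive cells among Hoechst nuclei found by CNN image analysis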)
Outline: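 Human primary NPC neurospheres migrating and differentiating on laminin for 120 h under continuous compound exposure (serial dilution, solvent control). Endpoint: percent O4+ oligodendrocytes among Hoechst nuclei, detected by CNN image analysis, with DMSO as negative control.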

[27] = IUF_NPC4_neurite_area_120hr: Leibniz Research Institute for Environmental Medicine (IUF) 120-hour Neuronal Morphology Assay for Neurite Area (NPC4) (AID 2284305; active means hit-call score of the fitted dose curve at least 0.9, where 1 is the maximum)
Outline: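 Endpoint at 120 h: automated imaging of TUBB3/Hoechst-stained differentiating human neural progenitor spheres, neurite area per neuron from skeletonization. DMSO solvent control, not above 0.1%, set the baseline; medium was half-replaced on day 3.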

[28] = IUF_NPC2-5_cytotoxicity_72hr: Cytotoxicity Assessment at 72 hours in the Leibniz Research Institute for Environmental Medicine (IUF) Neural Progenitor Cell Migration and Differentiation Assay for Cytotoxicity (NPC2-5) (AID 2284306; active means hit-call score of the fitted dose curve at least 0.9, where 1 is the maximum;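 further: LDH release into supernatant measured by resorufin fluorescence marking membrane damage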)
Outline: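 Primary human neural progenitor spheres migrate and differentiate on laminin. Compound is present from the start of differentiation, with DMSO kept at or below 0.1%. At 72 h, supernatant LDH is quantified fluorometrically, with values fitted in the positive direction.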

[29] = IUF_NPC2-5_cell_number_120hr: Cell Number Assessment at 120 hours in the Leibniz Research Institute for Environmental Medicine (IUF) Neural Progenitor Cell Migration and Differentiation Assay (NPC2-5) (AID 2284308);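 further: count of Hoechst-stained nuclei in migration zone around plated human neural progenitor spheres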
Outline: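 Cell number is taken as all Hoechst-positive nuclei detected in the area into which cells migrate out of the sphere, scored at 120 h and referenced to DMSO solvent control, which was kept at no more than 0.1%.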

[30] = IUF_NPC2-5_viability_120hr: Viability Assessment at 120 hours in the Leibniz Research Institute for Environmental Medicine (IUF) Neural Progenitor Cell Migration and Differentiation Assay (NPC2-5) (AID 2284312)
Outline: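 Human fetal (GW 16-19) neural progenitor spheres of 0.3 mm were plated on poly-D-lysine/laminin in N2 differentiation medium and exposed from day 0 for 120 h, with half-medium refresh at day 3. Viability was read as alamar blue resazurin-to-resorufin fluorescence against DMSO.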

[31] = CCTE_Mundy_HCI_iCellGluta_NOG_NeuriteLength: CCTE's Neurite Outgrowth Assay in iCellGluta cells for Neurite Length, Mundy Lab (AID 2284318; active means hit-call score of the fitted dose curve at least 0.9, where 1 is the maximum)
Outline: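 Automated high-content imaging of betaIII-tubulin (Alexa Fluor-488) and Hoechst-stained cells gave neurite length, normalized to the DMSO baseline.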

[32] = IUF_NPC1_cytotoxicity_72hr: Cytotoxicity Assessment at 72 hours in the Leibniz Research Institute for Environmental Medicine (IUF) Neural Progenitor Cell Proliferation Assay (NPC1) (AID 2284332; active means hit-call score of the fitted dose curve at least 0.9, where 1 is the maximum;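 further: rising LDH signal means more cytotoxicity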)
Outline: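 Readout is fluorescence from LDH-dependent resazurin conversion, sampled from culture medium after compound contact lasting 72 h. Each well holds one 0.25-0.35 mm human progenitor sphere kept at 37C, 5% CO2 with EGF and FGF.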

[33] = CCTE_Mundy_HCI_iCellGluta_NOG_NeuronCount: CCTE's Neurite Outgrowth Assay in iCellGluta cells for Neuron Count, Mundy Lab (AID 2284340; active means hit-call score of the fitted dose curve at least 0.9, where 1 is the maximum;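 further: cells fixed about 48 h after compound addition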)
Outline: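 Neuron count read by automated high-content imaging of Hoechst 33342 and betaIII-tubulin/Alexa Fluor-488 labelling in human iPSC glutamatergic neurons. Activity fitted relative to DMSO.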

[34] = CCTE_Mundy_HCI_iCellGluta_NOG_NeuriteCount: CCTE's Neurite Outgrowth Assay in iCellGluta cells for Neurite Count, Mundy Lab (AID 2284342; active means hit-call score of the fitted dose curve at least 0.9, where 1 is the maximum;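 further: chemical exposure about 48 hours starting 2 hours after plating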)

Measured: AC50

O=C1CC2(CCCC2)CC(=O)N1CCCCN1CCN(c2ncccn2)CC1
active: [1] 25 µM | [2] 15.3 µM | [8] 11.9 µM | [17] 9.79 µM
inactive: all other assays above
